Assay outcomes (PubChem BioAssay)
Mdm2 MdmX PPI – inhibitors of human Mdm2-MdmX association, primary screen, cell-based, luminescence, split luciferase, SaOS-2, uHTS. SaOS-2 split-luciferase Mdm2/MdmX complementation. hit rate 3% among 330,000. AID 485346, 2010. Protein Mdm4 (Homo sapiens) + E3 ubiquitin-protein ligase Mdm2 (Homo sapiens), …. inhibition, % at 8 µM;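 active = inhibition of at least 50% at 8 µM in the primary screen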
LGR2 antag – inhibitors of bursicon-induced LGR2 CRE-luciferase signal, primary screen, cell-based, HEK293, CRE-luciferase reporter, bursicon stimulation. Drosophila bursicon receptor LGR2 (rickets). bursicon-stimulated, 4 h. inhibition, % at 9.99 µM. hit rate 0.35% among 380,000;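 active = drop in luminescence signal, shown as inhibition above about 50% in the replicate tests, limit read from the data, passing the limit was not always enough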;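 also: agonist challenge used bursicon conditioned medium at about half maximal strength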
Peg3 promoter – Peg3 promoter-driven luciferase inhibitors, primary screen, cell-based, HeLa, luciferase luminescence. HeLa PEG-Prom luciferase reporter, overnight. inhibition, % at 20 µM. hit rate 1.7% among 360,000;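 active = inhibition of at least 50% at 20 µM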
KKLEB cytotox – cytotoxicity in KKLEB CF airway cells, primary screen, cytotoxicity control for CF NF-kB inhibitor project, cell-based, uHTS, fluorescence assay plates. AID 602141, 2011. KKLEB CF airway cells viability, ATPlite luminescence, overnight; stronger effect = lower value; cells stimulated with P. aeruginosa culture filtrate. hit rate 0.36% among 360,000. activity change (cytotoxicity), % at 5 µM;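 active = corrected activity change at or below -50% at 5 µM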
CF NFkB block – inhibitors of PAF-induced NF-kB signaling, primary screen, cell-based, GFP fluorescence, uHTS; inhibition, % at 5 µM; hit rate 0.86% among 360,000; KKLEB NF-kB-GFP reporter, GFP fluorescence overnight;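 active = at least 50% inhibition at 5 µM, scaled per plate between neutral and stimulator controls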;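 also: PAF is a Pseudomonas aeruginosa culture filtrate used as stimulus; plate controls were PAF-stimulated DMSO wells for no effect and unstimulated DMSO wells for full effect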
HSP90 refold inh – HSP90 inhibitors, primary screen, cell lysate, luminescence. Heat shock protein HSP 90 (rabbit reticulocyte lysate; luciferase refolding). hit rate 0.91% among 290,000. Rabbit reticulocyte lysate, luciferase refolding luminescence, 3 h. inhibition, % at 5.6 µM;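 active = inhibition above the screen-wide mean plus 3 SD, computed separately per campaign, cut at about 16% in these data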;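 also: 0% = DMSO wells and 100% = 60 µM geldanamycin wells; inhibitors lower the luminescence because luciferase stays unfolded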
Mdm2-MdmX conf – Mdm2-MdmX complex disruptors, retested hits, confirmation, luminescence, single concentration; Mdm2-MdmX binding, luminescent assay; shares compounds with Mdm2 MdmX PPI; AID 489028, 2010; hit rate 55% among 10,000; inhibition, % at 8 µM; in the data active = inhibition above about 40%
FLuc counter – full-length luciferase signal inhibition, confirmation, counter-screen for Mdm2/MdmX interaction inhibitor project, cell-based, single concentration, SaOS-2 | hit rate 77% among 6,200 | shares compounds with Mdm2 MdmX PPI | inhibition, % at 8 µM | SaOS-2 full-length luciferase counterscreen, luminescence;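 active = mean inhibition at 8 µM reaching about 37%, which flags the compound as non-specific, limit read from the data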;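 also: p53-null SaOS-2 cells with luciferase driven by a doxycycline-inducible promoter; compound on cells about two nights before reading with doxycycline added after day one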
The depositor's hits bear a star; ? = inconclusive; . = not tested or not shown. Hits are enriched below; roughly 3.6% of the tested compounds scored in any of these assays.

SMILES	Mdm2 MdmX PPI	LGR2 antag	Peg3 promoter	KKLEB cytotox	CF NFkB block	HSP90 refold inh	Mdm2-MdmX conf	FLuc counter
COc1ccc(/C=C/c2ccc3cccc(O)c3n2)cc1Br	4	-63	-213	5	-21	0	.	.
COc1cccc(-n2c(SCC(=O)N3CCOCC3)nc3c([nH]c4ccccc43)c2=O)c1	65*	.	19	-55*	34	-5	13	.
O=C(C[C@@H]1CC[C@H](NC(=O)Nc2ccc(F)cc2)[C@@H](CO)O1)NCCN1CCCC1	.	8	.	.	.	.	.	.
O=C(Nc1ccc(F)cc1)N[C@H]1CC[C@@H](CC(=O)N2CCOCC2)O[C@H]1CO	.	1	.	.	.	.	.	.
COc1ccc(-c2cc(-c3cccnc3)c(C#N)c(N)n2)cc1	73*	-9	5	-4	2	1	9	.
CCN1C(=O)/C(=C/c2nc3ccccc3c(=O)n2-c2ccc(C)cc2)c2ccccc21	83*	36	4	0	8	-2	62*	86*
CCOc1cc(/C=C/C(=O)c2ccc3c(c2)OCCO3)ccc1OCC(=O)N(C)C	55*	3	63*	-16	15	0	39	51*
COc1cccc(-c2sc3cc(OC)c(OC)cc3c2-c2ccc(OCCN3CCCCC3)cc2)c1	78*	.	97*	-14	21	.	23	.
C[C@@H]1CN([C@H](C)CO)C(=O)c2cc(NC(=O)Cn3cnnn3)ccc2O[C@@H]1CN(C)C(=O)Nc1ccc(C(F)(F)F)cc1	.	11	.	.	.	.	.	.
C=CCN=C1NN=C(c2cc(C)n(CCOC)c2C)CS1	86*	?	-15	8	9	5	90*	31
C[C@H]1CN([C@@H](C)CO)C(=O)c2cc(NS(=O)(=O)c3cn(C)cn3)ccc2O[C@@H]1CN(C)S(=O)(=O)c1cccs1	.	4	.	.	.	.	.	.
CC(C)(C)OC(=O)N[C@@H](Cc1ccccc1)c1nnc(S(=O)(=O)Cc2cccc(F)c2)o1	27	.	.	.	.	1	.	.
O=C(Nc1cccnc1)c1cccs1	77*	-7	6	3	-1	-5	70*	40*
O=C(Nc1ncnc2c1C(c1ccccc1)c1c(ccc3ccccc13)O2)c1ccccc1 (stereo not drawn)	65*	1	34	-15	39	.	52*	45*
Cc1cccc(C)c1NC(=O)c1ccc(-c2ccc(Cl)cc2Cl)o1	56*	.	31	-20	48	3	46*	45*
O=C(N/N=C1\CCCc2ccccc21)c1ccccc1Cl	-27	-38	-190	1	10	6	.	.
CCOc1cccc2sc(N(CCCN(C)C)C(=O)c3ccc(C(=O)c4ccccc4)cc3)nc12	51*	2	30	-12	28	5	34	.
CCOC(=O)CNC(=O)CSc1nc2cccnc2n1Cc1ccccc1	-13	.	5	-3	0	6	.	.
COc1ccc(C2CC(c3ccc4ccccc4c3)=NN2C(=O)CNC2CCCCC2)cc1 (stereo not drawn)	62*	48	90*	-31	30	3	28	.
COc1cc(C(=O)Nc2ccc3c(c2)Cc2ccccc2-3)cc(OC)c1OC	47	.	29	2	8	-5	.	.
Cc1ccc(S(=O)(=O)Oc2ccccc2/C=N/NC(=O)c2nn(C)cc2[N+](=O)[O-])cc1	-2	10	-4	-7	5	5	.	.
C/C(=N\NC(=O)c1cc(C)nc2ccccc12)c1ccccn1	76*	9	46	11	-58	.	67*	36*
